Experimental data from ChEMBL document CHEMBL3988442, “University of Dundee, Small-Polar-MMV Screening Library” (2021).

Tests used:
[1] = target: T1, Aspartate--tRNA(Asp/Asn) ligase (Mycobacterium tuberculosis (strain ATCC 25618 / H37Rv)) (UniProt P9WFW3); experiment: Assay for Asp RNA synthetase-1 from Mycobacterium tuberculosis; assay type: functional; design: scale not given: direction of the effect not stated beside the values; conditions: 30 µM; also: in the data most compounds retested in dose-response had high values
T1 sequence (whole entry): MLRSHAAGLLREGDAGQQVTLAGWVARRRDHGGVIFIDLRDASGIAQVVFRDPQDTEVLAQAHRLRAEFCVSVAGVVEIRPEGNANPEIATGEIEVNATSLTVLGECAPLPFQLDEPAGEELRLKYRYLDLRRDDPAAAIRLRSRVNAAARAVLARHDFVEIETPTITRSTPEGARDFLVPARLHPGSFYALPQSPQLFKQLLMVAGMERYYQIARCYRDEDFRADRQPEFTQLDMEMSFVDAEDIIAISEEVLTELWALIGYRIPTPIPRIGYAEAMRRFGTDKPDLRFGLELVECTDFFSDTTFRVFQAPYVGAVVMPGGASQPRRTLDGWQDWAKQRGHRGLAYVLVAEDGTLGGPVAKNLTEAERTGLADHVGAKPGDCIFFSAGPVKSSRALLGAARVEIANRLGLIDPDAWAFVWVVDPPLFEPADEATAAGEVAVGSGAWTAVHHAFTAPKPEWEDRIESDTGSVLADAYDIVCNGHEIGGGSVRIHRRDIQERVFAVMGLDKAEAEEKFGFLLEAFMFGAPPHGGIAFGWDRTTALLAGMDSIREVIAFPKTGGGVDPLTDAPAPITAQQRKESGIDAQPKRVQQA

[2] = target: Shiga toxin 2 (Escherichia coli O157:H7) (UniProt P09385+P09386); experiment: E. coli 0.157:H7 Shiga Toxin SOP - stx2 screening assay; assay type: functional; design: scale not given: direction of the effect not stated beside the values; conditions: 30 µM

| Structure (SMILES) | Percent Effect [1] [%] | Percent Effect [2] [%] |
| --- | --- | --- |
| CC(C)n1ccnc1C1CCN(Cc2ccc(Cl)c(F)c2)CC1 | 9.45 | -39.8 |
| Cc1cc(C(=O)N2CCCC2c2nnc3n2CCCCC3)no1 (centres undefined) | -2.81 | -2.64 |
| CC(C)CNC(=O)c1c(-n2cnnn2)sc2c1CCC2 | 8.87 | 2.02 |
| Cc1nc(COC[C@]23COC[C@H]2CN(Cc2ccoc2)C3)cs1 | -0.55 | 4.86 |
| CCO[C@H]1CO[C@@]2(CCCN(Cc3nc(C)cs3)C2)C1 | -4.51 | -13.5 |
| N#Cc1ccc(CN2CCN(C(=O)c3cc(C4CC4)[nH]n3)CC2)cc1 | -2.71 | -17.1 |
| CN(Cc1ccc(Cl)s1)C(=O)NCc1nnc2n1CCC2 | 0 | 27.4 |
| COCCOc1ccccc1C(=O)N1CCCCC1c1nccs1 (centres undefined) | 4.67 | -6.36 |
| Cc1ccc(OCCC(=O)NC2CCc3nccn3C2)cc1 (centres undefined) | -1.56 | -18 |
| COCCN(C)C(=O)Nc1ccc2c(ccn2CCOC)c1 | -1.14 | -20.9 |
| Cc1nn(C)c(C)c1C1CCCN1CC(=O)Nc1ccncc1 (centres undefined) | 1.52 | 11.1 |
| O=C(O)c1nnn(-c2ccc(OC(F)(F)F)cc2)c1-c1ccncc1 | 4.91 | -8.85 |
| Cc1noc(C2CCN(C(=O)CCc3nccs3)CC2)n1 | -2.48 | -79.2 |
| CN(Cc1cscn1)C1CCCN(Cc2noc(C3CC3)n2)C1 (centres undefined) | -2.67 | 0.508 |
| Cc1ccc(N2CCCN(C(=O)C(C(C)C)n3cncn3)CC2)nn1 (centres undefined) | -4.34 | -13.6 |
| Cc1ccc(CC(=O)N2CCOC(c3nc(C)n[nH]3)C2)cn1 (centres undefined) | 1.92 | 0.301 |
| CC(=O)Nc1nc(C(=O)N2CCCC2Cn2cc(C)cn2)cs1 (centres undefined) | -1.84 | 20.3 |
